The record followed here is PubChem BioAssay AID602333 (Sanford-Burnham Center for Chemical Genomics, 2012).

A word on the inhibition: it is the relative decrease from the control value, in per cent.

Among all 1,900 compounds or so, about 240 (13%) were called active. Not all results are given here. A number with no mark means an inactive call.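 The calls were made as follows: active = mean inhibition at least 40% at 20 µM, or signal 3 deviations below plate average, so some actives read negative; inactive = the rest.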

In this test the target is Prothrombin (Bos taurus) (UniProt P00735). Nature of the test: bovine thrombin protease inhibition, confirmation, counter-screen for Rpn11 inhibitor project, biochemical, fluorescence polarization, single concentration (AID 602333).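 Also: plate controls were thrombin with DMSO for no effect and buffer wells lacking thrombin for full effect.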 To be noted: bovine thrombin cleavage of Ub4-pepOG, at 20 µM, stronger effect = higher value. (A counterscreen serves to expose hits that act by an unwanted route or on another target.)
Sequence of Prothrombin (Bos taurus) (P00735 whole entry, looked up): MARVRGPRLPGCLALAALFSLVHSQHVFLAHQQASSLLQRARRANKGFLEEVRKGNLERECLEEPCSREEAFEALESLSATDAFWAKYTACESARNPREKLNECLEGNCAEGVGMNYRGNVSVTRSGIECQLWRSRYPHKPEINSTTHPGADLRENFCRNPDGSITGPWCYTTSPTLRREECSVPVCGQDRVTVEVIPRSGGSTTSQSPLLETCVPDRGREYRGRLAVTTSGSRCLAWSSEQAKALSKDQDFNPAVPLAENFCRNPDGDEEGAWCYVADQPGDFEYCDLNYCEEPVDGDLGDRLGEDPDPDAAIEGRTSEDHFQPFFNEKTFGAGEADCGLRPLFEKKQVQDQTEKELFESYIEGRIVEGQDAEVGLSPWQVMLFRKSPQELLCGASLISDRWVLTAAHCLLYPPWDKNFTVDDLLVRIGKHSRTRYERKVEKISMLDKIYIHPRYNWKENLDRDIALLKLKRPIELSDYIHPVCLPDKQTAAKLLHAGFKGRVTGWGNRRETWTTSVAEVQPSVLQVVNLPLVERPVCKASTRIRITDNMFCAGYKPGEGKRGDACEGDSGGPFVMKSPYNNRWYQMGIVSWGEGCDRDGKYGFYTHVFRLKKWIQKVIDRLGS
As for `C=CCn1c(SCC(=O)NCc2ccccc2)nnc1-c1cc(Br)ccc1O`, the inhibition is -3.07%. For `Cc1nc2ccccc2nc(=O)c1NNc1ccc([N+](=O)[O-])cc1`, the inhibition is 28.5%. Take `CC(=O)Nc1ccccc1Sc1ccc2c3c(cccc13)C(=O)N(c1ccc(C)cc1)C2=O`: the inhibition was 4.95%. In the case of `COC1=C/C(=C/c2c(N)n3nc(CC(=O)N4CCOCC4)sc3nc2=O)C=CC1=O`, the inhibition was 36%. The value for `C/C(=N/Nc1nc(-c2ccccc2)c(CC(=O)O)s1)c1ccccc1` was 11.8%; that for `COc1ccc(NC(=O)Cn2c(-c3ccc(OC)cc3)cn(-c3ccc(C)cc3)c2=O)cc1` was 29.3%. The value for `Cc1ccc(Nc2ccccc2N)cc1` was 15.5%; that for `CCOC(=O)N1CCC(NC(=O)C(NS(=O)(=O)c2ccc3c(c2)CCN3C(=O)CC)C(C)C)CC1` (configuration not stated) was 1.81%; that for `CCCOc1ccc(Cn2c(O)cc(=O)[nH]c2=O)cc1` was 7.31%. `Cc1cc(/C=C2/SC(=O)N(CC(=O)N3CCCC3)C2=O)ccc1N1CCOCC1`: the inhibition is 23.9%. Take `CCOc1ccc(NC(=O)c2ccc(NC(=O)COC(=O)c3ccc(NC(=O)CC#N)cc3)cc2)cc1`: the inhibition is -22.9%. As to `CCOc1cc(/C=C2\SC(N3CCCCC3)=NC2=O)ccc1O`, the inhibition was 21%. In the case of `CCNCc1cc2cc(C)ccc2[nH]c1=O`, the inhibition is 7.4%.

For the molecule `Cc1c(N=Nc2ccc(N(C)C)cc2)c(=O)n(-c2ccccc2)n1C`, the inhibition was 37.7%.

With `Cc1cccc(OCc2nnc(SCc3nc4cc(C(F)(F)F)ccc4c(=O)[nH]3)o2)c1`, the inhibition is 42.8% (active). On to `N#Cc1c(-c2cccs2)nc(SCC(=O)c2ccc(Br)cc2)[nH]c1=O`, for which the inhibition was 15.6%. `CCCS(=O)(=O)N1CCCC(C(=O)NCc2ccco2)C1` (configuration not stated): the inhibition is -12.9%. As for `Cc1ccc(-c2nnc(-c3ccc(NC(=O)c4cccs4)cc3)o2)cc1`, the inhibition was -6.56%. The value for `CSC1=N/C(=C\C=C\c2cccs2)C(=O)S1` was 3.5%. Under `O=C1NC(=O)C2C1C(c1ccc([N+](=O)[O-])cc1)=NN2Cc1ccccc1` (configuration not stated) stands 15.8%; under `Cc1ccc(NC(=O)c2c(NC(=O)CCC(=O)O)sc3c2CCCCC3)cc1`, -10.8%.

For `CCOc1cc(/C=C2\SC(N3CCCC(C)C3)=NC2=O)ccc1O` (configuration not stated), the inhibition was 10%.

For the molecule `O=C(CCS(=O)(=O)c1cccc2nonc12)NCCc1ccccc1Cl`, the inhibition is -6.4%. For `C=CCn1c(=S)[nH]c2scc(-c3ccco3)c2c1=O`, the inhibition is -8.62%. On to `Cc1nc2ccccc2n1C(=O)N1CCOCC1`, for which the inhibition is -8.33%. Turning to `NC(N)=N/N=C/c1ccc(OCc2ccc(Cl)cc2Cl)cc1`, the inhibition is -36.6%.

For the molecule `CC(C)CC1C(=O)N(Cc2cn(Cc3ccco3)nn2)CCS(=O)(=O)N1Cc1ccc(-c2ccc(Cl)c(Cl)c2)cc1` (configuration not stated), the inhibition is -6.74%. Under `CN(C)CCOC1c2ccccc2-c2ccccc21` stands -14%; under `CC(C)Oc1ccc(/C=C(\NC(=O)/C=C/c2ccco2)C(=O)NCCc2nc3ccccc3[nH]2)cc1`, 21%.

Turning to `O=C(CSc1nc2ccccc2c(=O)[nH]1)Nc1nc(-c2ccc(Br)cc2)cs1`, the inhibition is -3.66%.

With `C=CC1=C(C(=O)O)N2C(=O)[C@@H](NC(=O)/C(=N/OCC(=O)O)c3csc(N)n3)[C@H]2SC1`, the inhibition is -49.6%.

`CCN(CC)C(=O)CSc1nc2ccccc2n1CC(=O)N1CCN(c2ccccc2OC)CC1`: the inhibition was -2.4%. Regarding `CC(C)Cn1c(CCC(=O)O)ccc1-c1cccs1`, the inhibition was -22.2%. Take `CCc1ccc(-c2cc(C(=O)NCc3ccco3)c3ccccc3n2)s1`: the inhibition was 33.8%.

As to `Cc1nc2ccc(C(=O)N3CCSCC3)cc2s1`, the inhibition is -9.73%.

For the molecule `O=C(O)c1ccc(NN=CC2=C(N3CCOCC3)/C(=C/c3ccccc3)CC2)cc1`, the inhibition is 46.5% (active).

For `Oc1c(CN2CCCC2)cc(COCc2ccccc2)c2cccnc12`, the inhibition is -28.1%.

Regarding `CCCCCCSc1ccc([C@@H]2[C@H]3C(=O)N(CC)C(=O)[C@H]3[C@]3(C(=O)OC)CCCCN23)cc1`, the inhibition was 60.5% (active).

For `Cc1oc2c(C)c3oc(=O)c(CC(=O)N[C@@H](CC(C)C)C(=O)N[C@@H](Cc4ccccc4)C(=O)O)c(C)c3cc2c1C`, the inhibition was 29.3%. Regarding `CCN1CCN(c2cc3nc(C)n(Cc4ccccc4)c(=O)c3cc2NC(=O)c2ccccc2F)CC1`, the inhibition is -5.14%. In the case of `COc1cccc(/C=C(/CC(=O)Nc2ccc(N3CCOCC3)cc2)c2nc3ccccc3s2)c1`, the inhibition is 7.25%. `CCC/C=C(\CCC)C(NC(=O)Cc1ccccc1)c1ccc(C(=O)OC)cc1` (configuration not stated): the inhibition is -11.1%. As to `C=CC[n+]1c(-c2ccc(C)cc2)csc1NNC(=O)Nc1ccccc1`, the inhibition was 4.61%.

Regarding `COc1ccc(CNC(=O)c2nnn(CC(=O)Nc3cc(C)cc(C)c3)c2N)cc1`, the inhibition was -6.95%. With `CC1CCN(c2ccc3c(c2)S(=O)(=O)c2cc(C(=O)O)ccc2C3=O)CC1`, the inhibition is 18.1%.

As to `CCC(C)Cn1c(O)cc2nn(-c3nc4ccccc4s3)c(=O)c-2c1C` (configuration not stated), the inhibition is 3.33%.

In the case of `Nc1nonc1-n1nnc(C(=O)N/N=C/c2cc(Br)ccc2O)c1CSC1=NCCS1`, the inhibition is 2.28%. For the molecule `O=C(COc1cccc(F)c1)Oc1ccc(C(=O)c2ccccc2)cc1`, the inhibition was -6.51%.

For `Cc1ccc(N=Cc2c(O)cc(C)oc2=O)c(C)c1`, the inhibition is 8.99%.

As to `Cc1ccc(Nc2nc(Cl)c(C=O)s2)cc1`, the inhibition was 47% (active). Take `COc1ccc(-n2c(SCC(=O)Nc3sc4c(c3C#N)CCCC4)nnc2-c2ccc(O)cc2)cc1`: the inhibition was -8.59%. For the molecule `Cc1ccc2cc(C#N)c(NCCNC(=S)NCCCN3CCOCC3)nc2c1`, the inhibition was -7.45%.

Regarding `Cc1sc2nc(COC(=O)C(NC(=O)c3ccc(Cl)cc3Cl)C(C)C)[nH]c(=O)c2c1C` (configuration not stated), the inhibition was 13.5%.

For the molecule `COC(=O)c1ccc(OCC(=O)NC(C)(C)C)cc1`, the inhibition is -4.55%. As to `Cc1cc(OCC(=O)Nc2nccs2)c2c(C)c(C)c(=O)oc2c1`, the inhibition was -9.45%. Regarding `COc1ccc(Cl)cc1NC(=O)CCS(=O)(=O)c1ccc(Br)cc1`, the inhibition is -12.6%. As to `CCOc1ccc(-n2c(O)c(/C=N/c3ccnn3Cc3ccncc3)c3ccccc3c2=O)cc1`, the inhibition was 82.5% (active).
